# Source: PubChem BioAssay (National Center for Advancing Translational Sciences (NCATS))
# Cruzain Triton: qHTS Assay for Promiscuous and Specific Inhibitors of Cruzain (with detergent); Cruzipain (Trypanosoma cruzi), P25779; purified cruzain, Z-FR-AMC fluorescence, 0.01% Triton; Potency, µM, inactives show max response, negative = inhibition, most hits filed as inhibitors; hit rate 0.43% among 200,000; AID 1478, 2009;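 further: plate controls were neutral wells for no effect and buffer without enzyme for full effect; nearly all actives have a fitted effect of over 40% in size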
# Target sequence (P25779 123-467 limits assumed): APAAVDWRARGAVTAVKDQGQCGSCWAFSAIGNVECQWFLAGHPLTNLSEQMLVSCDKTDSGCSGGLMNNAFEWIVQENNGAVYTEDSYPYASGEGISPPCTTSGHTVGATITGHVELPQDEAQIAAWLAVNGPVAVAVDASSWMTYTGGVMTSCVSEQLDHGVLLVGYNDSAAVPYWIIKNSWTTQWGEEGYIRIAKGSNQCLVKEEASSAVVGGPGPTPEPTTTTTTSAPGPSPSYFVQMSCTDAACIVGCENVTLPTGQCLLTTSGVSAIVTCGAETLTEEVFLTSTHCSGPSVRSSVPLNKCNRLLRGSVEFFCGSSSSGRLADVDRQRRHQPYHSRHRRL
#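 In this qHTS format, compounds are incubated with 1.5 nM cruzain for 15 min at room temperature before 2 uM Z-FR-AMC is added. Release of AMC is followed at 360/450 nm, and progress is taken as the 60 s fluorescence difference.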
# Cruzain noTriton: qHTS Assay for Promiscuous and Specific Inhibitors of Cruzain (without detergent) | hit rate 2.3% among 200,000 | purified cruzain, Z-FR-AMC fluorescence, no detergent | Potency, µM, inactives show max response, negative = inhibition, usual class: inhibitors;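 further: plate controls were enzyme without inhibitor for no effect and buffer without enzyme for full effect; nearly all actives have a fitted effect of over 40% in size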
#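 Purified cruzain at 1.5 nM, pre-incubated 15 min with compound at room temperature in 100 mM sodium acetate pH 5.5, 5 mM DTT, 0.00005% Triton X-100. Reaction started with 2 uM Z-FR-AMC; AMC fluorescence increase over 60 s gives rate.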
# Numbers without * were called inactive; u = inconclusive. Most compounds without a hit are left out; they make up all but 2.5% or so of the library. The call rests on the fitted dose curve; in most records, active means well fitted curve in the direction sought with a large enough effect; inconclusive means small, poorly fitted or top-dose-only effect, or another doubt; inactive means no such curve, though single readings can be large; an effect the other way counts as inactive or inconclusive. Potency means the concentration at half of the fitted maximal effect.
SMILES,Cruzain Triton,Cruzain noTriton
COc1cccc(CCc2ccccc2OCC[C@@H]2C[C@@H](O)CN2C)c1,-3%,-1%
COc1ccc(Nc2cc(C(=O)NCc3cccs3)c3ccccc3n2)cc1,1%,u
Cc1ccc(-n2nc3ccc(NC(=O)/C=C/c4ccco4)cc3n2)cc1,-7%,16µM*
Cc1cccc(Nc2nc(NCC3CCCO3)nc(N)c2[N+](=O)[O-])c1 (centres undefined),-3%,22%
CCNc1ncc2nc(-c3ccccc3)c(=O)n(C[C@H]3CCCO3)c2n1,-22%,u
COc1c(CC(=O)c2cc3c(cc2O)OC(C)(C)C(O)C3)ccc2c1C=CC(C)(C)O2 (centres undefined),2%,u
COc1ccccc1OCCn1c(NC(=O)c2ccccc2)nc2ccccc21,1%,1%
O=C1NC(=O)N(CCC2=CCCCC2)C(=O)/C1=C\c1cccs1,-3%,7%
CCCCCCCCOC(=O)C(NC(=O)CCC(=O)Nc1ccc(S(N)(=O)=O)cc1)C(O)c1ccccc1 (centres undefined),3%,7.9µM*
c1cn(-c2ccnc(-c3ccc4c(c3)OCO4)n2)cn1,-3%,0%
C[N+]1(C)CCc2cc(O)c(O)cc2[C@H]1Cc1ccc(O)c(O)c1,-4%,-6%
COc1ccc(Cl)cc1NC(=O)c1nn(-c2ccc(C)cc2)c(=O)n(C)c1=O,-1%,2%
CC1Cc2ccccc2N1c1nc(C2CC2)nc2c1nnn2Cc1ccccc1 (centres undefined),-17%,20µM*
COc1ccc(Cl)cc1NC(=O)c1cc(S(=O)(=O)NC2CCCCCC2)ccc1F,1%,-7%
CCc1nnc(NC(=O)CN2C(=O)/C(=C/c3cc(OC)c(OC)c(OC)c3)SC2=S)s1,u,9%
Cc1ccc(NC(=O)CC2Nc3ccccc3NC2=O)cc1Cl (centres undefined),u,25µM*
COCCn1c(=O)c(-c2ccc(Cl)cc2)nc2cnc(N3CCNCC3)nc21,-5%,u
CC(C)(C)CC(C)(C)c1cc(O)c(O)c(CN2CCCCC2)c1,-3%,0%
Cc1ccc(Cn2cc(/C=N/Nc3ccc([N+](=O)[O-])cn3)c3ccccc32)cc1,-4%,6.3µM*
Cc1ccc(NC(=O)Cn2c(=O)n(Cc3nc(-c4ccccc4)no3)c(=O)c3cc4c(cc32)OCO4)cc1C,-2%,10µM*
C/C(=N\NC(=S)NCCc1ccccc1)c1ccc(C#N)cc1,-6%,10µM*
Cc1ccccc1C(=O)Nc1nnc(SCc2cc(=O)c3c(C)ccc(C)c3[nH]2)s1,7%,-6%
O=C(Nc1ccc(S(=O)(=O)N2CCCC2)cc1)C1COc2ccccc2O1 (centres undefined),-5%,1%
Cc1ccc(-c2nc(S(=O)(=O)c3ccc(C)cc3)c(SCC(=O)c3ccccc3)o2)cc1,-5%,16µM*
COC(=O)c1ccc(CSc2nnc(NC(=O)c3cc4c(s3)CCCC4)s2)cc1,-7%,6.3µM*
SMILES,Cruzain Triton,Cruzain noTriton
Cn1c(-c2cccc(OCc3ccccc3)c2)nc2c1c(=O)[nH]c(=O)n2Cc1ccccc1,-1%,7.9µM*
Cc1nc2sccn2c(=O)c1S(=O)(=O)NCc1ccc(F)cc1,0%,17%
Cc1ccc(-c2nnc(SCC(=O)NC3CCS(=O)(=O)C3)nc2-c2ccc(C)cc2)cc1 (centres undefined),-10%,u
CCOc1ccc(-c2nnc(SCC(=O)NCc3ccccc3)o2)cc1,-4%,-8%
CCOC(=O)COc1ccc(/C=C(\C#N)c2nc3ccc(C)cc3[nH]2)cc1OC,-3%,u
CCOC(=O)c1ccc(-n2c(N)c(C(=O)OC)c3nc4ccccc4nc32)cc1,-1%,4%
Cc1cc(C(F)(F)F)nn1CC(=O)Nc1cccnc1,1%,-6%
N#C/C(=C/c1ccc(Oc2ccc([N+](=O)[O-])cn2)cc1)C(=O)N1CCOCC1,-5%,u
COc1ccc(NC(=O)c2oc3ccccc3c2NC(=O)Cc2coc3ccc(C)cc23)cc1,-5%,25µM*
CCOc1ccc(-c2nc(SCC(=O)c3ccccc3)n[nH]2)cc1,-5%,u
O=S(=O)(N/N=C\c1cn(-c2ccccc2)nc1-c1ccccc1)c1ccccc1,-3%,u
COc1ccc(C)cc1NC(=O)C(OC(=O)CNC(=O)c1ccc(Oc2ccccc2)cc1)c1ccccc1 (centres undefined),-19%,u
CCc1ccc(CNC(=O)CSc2cc(=O)n(C)c3ccc(Cl)cc23)cc1,0%,1%
O=[N+]([O-])c1ccc(/C=N\N2CCN(c3ccc(Cl)cc3)CC2)cc1,3%,16µM*
O=C(Nc1ccc(-c2nc3ccccc3s2)c(O)c1)C1=COCCO1,16µM*,u
COc1ccc(OC)c(NC(=O)Cc2c(C(=O)O)n(C)c3ccc(C)cc23)c1,-12%,u
O=S(=O)(Nc1ccccc1)c1ccc(Oc2ncc(C(F)(F)F)cc2Cl)cc1,-16%,1%
CCCCCn1c(CCNC(=O)c2cccs2)nc2ccccc21,-22%,13µM*
CCc1ccc(-c2csc(NC(=O)COC(=O)CCc3nc4ccccc4s3)n2)cc1,-3%,13µM*
CCc1ccc(NS(=O)(=O)c2ccc3[nH]cc(C(=O)NCCCOC(C)C)c(=O)c3c2)cc1,-4%,20µM*
CCc1ccc(Nc2sc(C(=O)c3ccccc3)c(N)c2S(C)(=O)=O)cc1,-10%,-8%
Cc1ccccc1CN1C2=NCCN2C(=O)C2=C1CCN(Cc1ccccc1)C2,2%,2%
CCCCSc1nnc2c(n1)[nH]c1ccccc12,0%,25µM*
Cc1cc(C)cc(NC2=C(c3ccccc3)C(=O)c3ccccc32)c1,-8%,-18%
Cc1cc(N)ccc1N1CCCC1,u,16µM*
SMILES,Cruzain Triton,Cruzain noTriton
Cc1ccc2nc(/N=C(\N)NC(=O)N3c4ccccc4Sc4ccccc43)nc(C)c2c1,-4%,u
Cc1cccc(NC(=O)CSc2ncc3c(n2)-c2ccccc2N(Cc2ccc(F)cc2)S3(=O)=O)c1C,3%,-12%
Cc1ccc(C(=O)COC(=O)CNC(=O)c2ccc(N3C(=O)c4ccccc4C3=O)cc2)cc1C,-2%,-7%
Cc1cccc(C(=O)O/N=C(\N)c2ccc(Br)cc2)c1,0%,3%
COc1ccc(-c2csc3nc(-c4cccnc4)nc(Cl)c23)cc1OC,13µM*,-13%
CC(=O)c1ccc(NC(=O)CCCN2C(=O)/C(=C/C(C)=C/c3ccccc3)SC2=S)cc1,-9%,32µM*
CC(C)CCNc1nc(Nc2ccccc2)c2cnn(C)c2n1,-16%,u
O=C(c1ccc(COc2ccc(F)cc2)o1)n1cc(Br)cn1,14µM*,u
COC(=O)C1CN(C#N)N(c2ccc(Cl)cc2)C12c1ccccc1-c1ccccc12 (centres undefined),-9%,25µM*
CCOc1ccc(CNC(=O)C2CCN(C(=O)N3CC(CC)Oc4ccccc43)CC2)cc1 (centres undefined),-2%,11%
CC(=O)O[C@@H](C)C#C[Si](C)(C)c1ccccc1,2%,-2%
Cc1ccc(NC(=O)c2nnn(Cc3cccc(C(F)(F)F)c3)c2N)c(C)c1,0%,u
CCc1ccc(OCCSc2nc3ccccc3n2CC(=O)N2CCCCC2)cc1,-5%,14%
N#CC1=C(N)SC(N)=C(C#N)C1c1cccc(Oc2ccccc2)c1,-18%,25µM*
COC(=O)N1C(c2ccccc2)=Cc2ccccc2C1C1(C(=O)OC)CCCC1=O (centres undefined),2%,-2%
Cc1c(Cl)cccc1NC(=O)C[C@H]1Sc2ccccc2NC1=O,-1%,2%
N=c1oc2ccc3ccccc3c2cc1-c1nc(-c2ccccc2)cs1,-5%,25µM*
